CYP2C19 act: cytochrome P450 2C19 (human) activation | recombinant CYP2C19, luciferin-H EGE luminescence; active compounds read high; 0 = fully inhibited enzyme, 1 = untreated enzyme | 96,000 tested, under 10 active | activation factor at 5 µM | AID 1025 | P33261;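 active means activation factor of at least 2 at 5 µM in the primary screen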;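 further: 0 = wells with 2.5 mM tranylcypromine and 1 = vehicle-only wells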
Plk1 PBD FP: Plk1 (human) PBD binding inhibition. AID 693. inhibition, %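 (tested at about 20 µM)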. P53350. Plk1 PBD phosphopeptide binding, fluorescence polarization. actives 0.13% (n = 97,000); in the data active means inhibition above about 34%, passing the limit was not always enough
Target sequence (P53350 whole entry, looked up): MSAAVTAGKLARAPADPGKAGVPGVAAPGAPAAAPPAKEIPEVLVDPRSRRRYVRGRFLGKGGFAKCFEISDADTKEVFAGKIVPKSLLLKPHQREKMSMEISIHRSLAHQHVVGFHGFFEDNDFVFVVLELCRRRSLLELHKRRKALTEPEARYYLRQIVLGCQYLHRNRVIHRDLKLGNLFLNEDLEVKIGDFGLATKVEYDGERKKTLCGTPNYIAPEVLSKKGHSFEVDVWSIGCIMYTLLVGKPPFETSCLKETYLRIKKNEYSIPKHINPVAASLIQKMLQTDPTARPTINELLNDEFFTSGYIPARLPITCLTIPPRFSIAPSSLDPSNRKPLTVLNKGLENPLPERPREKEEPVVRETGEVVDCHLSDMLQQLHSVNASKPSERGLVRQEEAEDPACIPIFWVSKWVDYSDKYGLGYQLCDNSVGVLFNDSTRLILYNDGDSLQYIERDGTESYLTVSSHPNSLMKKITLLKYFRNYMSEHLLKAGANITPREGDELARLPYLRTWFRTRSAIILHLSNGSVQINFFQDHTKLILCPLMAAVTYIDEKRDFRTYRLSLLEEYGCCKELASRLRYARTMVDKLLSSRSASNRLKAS
PLK1 kinase inh: PLK1 (human) kinase inhibition; actives 0.53% (n = 97,000); inhibition, % at 10 µM; P53350; recombinant PLK1 kinase, TR-FRET peptide phosphorylation;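 active means inhibition of 50% or more in the single-concentration screen; inactive means inhibition below 50%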;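 further: 0% = DMSO max control and 100% = H-89 dihydrochloride min control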
CYP2C9 inhib: inhibitors of human CYP2C9; P11712; CYP2C9 Supersomes, luciferin-H conversion, luminescence; inhibition, % at 5 µM; actives 20% (n = 96,000);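 active means blocking of liver enzyme CYP2C9 beyond about 50% at 5 µM, limit read from the data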
CYP2C19 inhib: inhibitors of human CYP2C19 | inhibition, % at 5 µM | actives 21% (n = 96,000) | AID 778 | P33261 | CYP2C19 Supersomes, luciferin-H EGE luminescence, 30 min;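 active means CYP2C19 inhibition above a set limit at 5 µM in the primary screen, cut at about 50% in these data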;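 further: plate controls were negative control wells for no effect and 2.5 mM tranylcypromine positive control for full effect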
CYP2C9 act: increases human cytochrome P450 2C9 activity; P11712; recombinant CYP2C9, luciferin-H conversion, luminescence; active compounds read high; factor 1 = untreated enzyme, 0 = blocked; activation factor at 5 µM; actives 1.4% (n = 96,000); AID 1024;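 active means activation factor of 2 or more for CYP2C9 at a 5 µM dose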;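 further: 0 = sulfaphenazole-blocked wells and 1 = vehicle-only wells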
* marks the source's active call; other numbers are inactive results. A selection: hits, their analogues and other compounds. The true share with any hit is near 28%.

O=C(NC1CCCC1)C(c1ccncc1)N(CC1CCCO1)C(=O)Cn1nnc(-c2cccs2)n1 (stereo not given) was read as CYP2C19 act 0.2, Plk1 PBD FP -14, PLK1 kinase inh -5, CYP2C9 inhib 95*, CYP2C19 inhib 78* and CYP2C9 act 0.
For CCOC(=O)C1=C(C)NC(=O)NC1c1ccc(N(CC)CC)cc1 (stereo not given) the results were CYP2C19 act 0.8, Plk1 PBD FP 5, PLK1 kinase inh -12, CYP2C9 inhib 52*, CYP2C19 inhib 17 and CYP2C9 act 0.5.
`CNC(=O)c1ccccc1-c1ccccc1` gave CYP2C19 act 1.1, Plk1 PBD FP -8, PLK1 kinase inh -9, CYP2C9 inhib -14, CYP2C19 inhib -9 and CYP2C9 act 1.1.
For CCOC(=O)c1sc(NC(=O)CSc2nc3c(c(-c4ccc(OC)cc4)c2C#N)CCCC3)c(C#N)c1C the results were CYP2C19 act 0.7, Plk1 PBD FP 3, PLK1 kinase inh -20, CYP2C9 inhib 64*, CYP2C19 inhib 30 and CYP2C9 act 0.4.
Screening CC(NC(=O)C1(C)CC1(Br)Br)C(C)(C)C (stereo not given) returned CYP2C19 act 0.9, Plk1 PBD FP 5, PLK1 kinase inh -14, CYP2C9 inhib -3, CYP2C19 inhib 6 and CYP2C9 act 1.
For COc1ccc(OCc2nc(N)nc(Nc3ccc(C)cc3)n2)cc1 the results were CYP2C19 act 0.8, Plk1 PBD FP 3, PLK1 kinase inh -3, CYP2C9 inhib 38, CYP2C19 inhib 21 and CYP2C9 act 0.6.
For O=C(NCCCN1CCc2ccccc2C1)Nc1ccc(Cl)cc1 the results were CYP2C19 act 0.9, Plk1 PBD FP -2, PLK1 kinase inh -2, CYP2C9 inhib 4, CYP2C19 inhib 13 and CYP2C9 act 1.
`COc1cccc(NC(=O)C2CCCN(S(=O)(=O)c3cccc4nsnc34)C2)c1` (stereo not given) gave CYP2C19 act 0.5, Plk1 PBD FP 12, PLK1 kinase inh -13, CYP2C9 inhib 67*, CYP2C19 inhib 50* and CYP2C9 act 0.3.
For CCN(CC)CC(O)Cn1c2ccccc2c2ccccc21 (stereo not given) the results were CYP2C19 act 0.9, Plk1 PBD FP -3, PLK1 kinase inh -15, CYP2C9 inhib 1, CYP2C19 inhib 9 and CYP2C9 act 1.
`CCCCNC(=O)Nc1ccc(Br)cn1` gave CYP2C19 act 0.2, CYP2C9 inhib 52*, CYP2C19 inhib 82* and CYP2C9 act 0.5.
Fc1ccc(NCc2cn3ccccc3n2)cc1 was read as CYP2C19 act 0.2, Plk1 PBD FP 15, PLK1 kinase inh -11, CYP2C9 inhib 29, CYP2C19 inhib 84* and CYP2C9 act 0.7.
For O=C(NNC(=O)c1ccccc1F)c1cccc(Cl)c1 the results were CYP2C19 act 0.9, Plk1 PBD FP -10, PLK1 kinase inh -12, CYP2C9 inhib -17, CYP2C19 inhib 10 and CYP2C9 act 1.2.
For COc1ccc2c(=O)c3c(=O)n(Cc4ccco4)c(C4CCCCC4)nc3oc2c1 the results were CYP2C19 act 0.5, CYP2C9 inhib 26, CYP2C19 inhib 53* and CYP2C9 act 0.7.
COc1ccc(-c2nc(CS(=O)CC(=O)NCc3ccco3)c(C)o2)cc1 (stereo not given) was read as CYP2C19 act 0.7, Plk1 PBD FP -24, PLK1 kinase inh 6, CYP2C9 inhib 33, CYP2C19 inhib 29 and CYP2C9 act 0.7.
Screening Cn1c(CSc2nc3ccc(Br)cc3[nH]2)nc2ccccc21 returned CYP2C19 act 0.2, Plk1 PBD FP 7, PLK1 kinase inh -6, CYP2C9 inhib 23, CYP2C19 inhib 82* and CYP2C9 act 0.8.
Screening O=C(NCc1ccco1)c1ccccc1-c1nc(-c2ccccc2)no1 returned CYP2C19 act 0.7, Plk1 PBD FP 5, PLK1 kinase inh -6, CYP2C9 inhib 54*, CYP2C19 inhib 32 and CYP2C9 act 0.5.
CCN(CC)CCNC(=O)C1c2ccccc2C(=O)N(CCOC)C1c1ccc(F)cc1 (stereo not given) was read as CYP2C19 act 1.3, Plk1 PBD FP -13, PLK1 kinase inh -14, CYP2C9 inhib -29, CYP2C19 inhib -33 and CYP2C9 act 1.3.
For O=c1c(C(c2nnnn2C2CCCCC2)N2CCCCC2)coc2ccc(Cl)cc12 (stereo not given) the results were CYP2C19 act 0.5, CYP2C9 inhib 28, CYP2C19 inhib 52* and CYP2C9 act 0.7.
Screening O=C(CSc1nc2ccccc2c(=O)n1NC(=O)c1ccccc1)c1ccc(Cl)cc1 returned CYP2C19 act 0.5, Plk1 PBD FP 3, PLK1 kinase inh -10, CYP2C9 inhib 78*, CYP2C19 inhib 46 and CYP2C9 act 0.2.
For O=C(c1c(F)cccc1F)N1CCC(O)(c2cccnc2)CC1 the results were CYP2C19 act 0.7, Plk1 PBD FP 6, PLK1 kinase inh -5, CYP2C9 inhib 21, CYP2C19 inhib 32 and CYP2C9 act 0.8.
For CCOC(=O)c1c(-c2ccco2)csc1N the results were CYP2C19 act 0.5, Plk1 PBD FP 21, PLK1 kinase inh -7, CYP2C9 inhib 21, CYP2C19 inhib 47 and CYP2C9 act 0.8.
For COc1cc(CNC(=O)c2ccc(Cn3nc(C)c(Cl)c3C)o2)cc(OC)c1 the results were CYP2C19 act 0.4, Plk1 PBD FP -3, PLK1 kinase inh -2, CYP2C9 inhib -21, CYP2C19 inhib 62* and CYP2C9 act 1.2.
For COc1ccc(S(=O)(=O)Nc2ccccn2)cc1OC the results were CYP2C19 act 0.9, Plk1 PBD FP -8, PLK1 kinase inh -6, CYP2C9 inhib -14, CYP2C19 inhib 8 and CYP2C9 act 1.1.
CCN(CC)c1ccc(NC(=O)c2ccco2)cc1 was read as CYP2C19 act 0.7, CYP2C9 inhib 6, CYP2C19 inhib 31 and CYP2C9 act 0.9.
`CCOc1ccc(NC(=S)Nc2ccc(OC(F)(F)F)cc2)cc1` gave Plk1 PBD FP -16 and PLK1 kinase inh -8.
For COc1nc(N)c(S(=O)(=O)c2ccc(C)cc2)cc1C#N the results were CYP2C19 act 0.5, Plk1 PBD FP 20, PLK1 kinase inh -2, CYP2C9 inhib 53*, CYP2C19 inhib 53* and CYP2C9 act 0.5.
`COC(=O)CSc1cc(SCC(=O)OC)c(C#N)c(SCC(=O)OC)c1` gave CYP2C19 act 0.6, Plk1 PBD FP -25, PLK1 kinase inh -14, CYP2C9 inhib 52*, CYP2C19 inhib 38 and CYP2C9 act 0.5.
Screening O=C(Nc1ccccc1F)NC1CCN(Cc2nnnn2Cc2ccc(F)cc2)CC1 returned CYP2C19 act 1, Plk1 PBD FP -5, PLK1 kinase inh -6, CYP2C9 inhib 14, CYP2C19 inhib 0 and CYP2C9 act 0.9.

From PubChem
